Test systems include SR leukemia; RPMI-8226 leukemia; OVCAR-8 ovarian; OVCAR-5 ovarian; OVCAR-4 ovarian; SK-OV-3 ovarian; IGROV1 ovarian; OVCAR-3 ovarian; HS 578T breast; NCI/ADR-RES ovarian; T-47D breast; BT-549 breast; MDA-MB-435 melanoma; SW-620 colon; MCF7 breast; HCT-116 colon; HCC-2998 colon; KM12 colon.
Holding throughout (test): NCI-60 one-dose screen, 48 h (100 = growth as untreated, 0 = no growth, -100 = all killed)
Conditions in all cases: 10 µM

The panel holds about 83,000 compounds, 20% with a hit somewhere; the sample as a whole holds those more often.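 Each cell line was grown in a 96-well plate and treated with one concentration of compound for 48 hours. Values below 10 were considered active.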 Values without a mark were called inactive. Calls of active or inactive are those of the source.

Consider `Cc1cc(Cl)ccc1Nc1nc(C(F)(F)F)ccc1C(=O)N/N=C/c1ccccc1Cl`, for which the growth in the assay on SR leukemia was 66%; in the assay with RPMI-8226 leukemia, 50.5%; in the assay with OVCAR-8 ovarian, 21.7%; with OVCAR-5 ovarian it was 30.8%; with OVCAR-4 ovarian, 29.2%; in the assay on SK-OV-3 ovarian, 10.4%. The growth in the assay on IGROV1 ovarian is 21.6%; in the assay on OVCAR-3 ovarian, 16.3%; with HS 578T breast, 17.4%; in the assay on NCI/ADR-RES ovarian, 8.31% (active); in the assay with T-47D breast it was 22%; in the assay on BT-549 breast it was -12.1% (active). Besides, the growth in the assay with MDA-MB-435 melanoma was 16.4%; with SW-620 colon it was 19.9%; with MCF7 breast, 16.2%; with HCT-116 colon, 7.23% (active); in the assay on HCC-2998 colon, 16.7%; in the assay on KM12 colon, 14.8%.
As for `NC(=O)C1CCCN(Cc2c[nH]c3ccccc23)C1` (configuration not stated), the growth in the assay on SR leukemia was 96.9%; in the assay on RPMI-8226 leukemia, 105%; with OVCAR-8 ovarian, 98.3%; with OVCAR-5 ovarian, 99.8%; in the assay with OVCAR-4 ovarian it was 108%; in the assay on SK-OV-3 ovarian, 100%. The growth with IGROV1 ovarian was 102%; in the assay with OVCAR-3 ovarian, 104%; in the assay on HS 578T breast it was 96.6%; with NCI/ADR-RES ovarian it was 94.8%; in the assay with T-47D breast, 92.8%; with BT-549 breast it was 105%. Moreover, the growth was 108% in the assay with MDA-MB-435 melanoma; 99.5% with SW-620 colon; 101% in the assay on MCF7 breast; 103% in the assay on HCT-116 colon; 100% with HCC-2998 colon; 102% with KM12 colon.
For the compound `c1ccc(C2CCCCC2)c(OCCCCCN2CCNCC2)c1`, the growth was -32.9% (active) in the assay on SR leukemia; -14.6% (active) in the assay with RPMI-8226 leukemia; 83.2% in the assay with OVCAR-8 ovarian; 93.8% with OVCAR-5 ovarian; 68.5% in the assay with OVCAR-4 ovarian; 94.9% in the assay on SK-OV-3 ovarian. Further, the growth in the assay on IGROV1 ovarian was 56.7%; with OVCAR-3 ovarian, 76.9%; with HS 578T breast it was 76%; in the assay with NCI/ADR-RES ovarian, 70%; in the assay on T-47D breast, 28%; in the assay with BT-549 breast, 72.4%. For the same compound, the growth was 47.2% with MDA-MB-435 melanoma; 11.3% with SW-620 colon; -34.4% (active) in the assay with MCF7 breast; -7.58% (active) in the assay on HCT-116 colon; -68.8% (active) in the assay on HCC-2998 colon; 35.6% with KM12 colon.
Consider `COc1cc2c3c(cccc3c1)C(=O)N(CCN1CCCC1)C2=O`, for which the growth in the assay on SR leukemia is 2.44% (active); in the assay on RPMI-8226 leukemia it was 12.2%; with OVCAR-8 ovarian, 6.43% (active); in the assay with OVCAR-5 ovarian, 34.1%; with OVCAR-4 ovarian it was 21.6%; in the assay on SK-OV-3 ovarian, 34.1%. Moreover, the growth with IGROV1 ovarian was 23.5%; in the assay on OVCAR-3 ovarian, 0.462% (active); in the assay on HS 578T breast, 27.1%; in the assay on NCI/ADR-RES ovarian, 13%; with T-47D breast, 25.3%; in the assay with BT-549 breast, 49.4%. Besides, the growth in the assay on MDA-MB-435 melanoma is 14.4%; with SW-620 colon it was 9.75% (active); with MCF7 breast it was 3.07% (active); in the assay with HCT-116 colon it was 6.66% (active); with HCC-2998 colon, 44.4%; with KM12 colon, 21.3%.
On to `FC(F)(F)c1ccc(-c2nc(-c3nc4cc(Cl)c(Cl)cc4[nH]3)c3ccccn23)cc1`, for which the growth was 84.2% with SR leukemia; 71.5% with RPMI-8226 leukemia; 63.3% in the assay on OVCAR-8 ovarian; 88.6% with OVCAR-5 ovarian; 4.24% (active) with OVCAR-4 ovarian; 38% in the assay on SK-OV-3 ovarian. The growth in the assay on IGROV1 ovarian was 66.3%; with OVCAR-3 ovarian, 52.7%; with HS 578T breast, 3.78% (active); in the assay on NCI/ADR-RES ovarian it was 63.5%; in the assay on T-47D breast, 61.6%; in the assay on BT-549 breast, 88.2%. The growth is 73.4% in the assay on MDA-MB-435 melanoma; 80% with SW-620 colon; 48% in the assay with MCF7 breast; 33.8% in the assay on HCT-116 colon; 83% with HCC-2998 colon; 52.8% in the assay with KM12 colon.
Consider `CCc1nn2c(-c3ccccc3)c(-c3cc(OC)c(OC)c(OC)c3)nc2s1`, for which the growth was 59.4% with SR leukemia; 60.2% with RPMI-8226 leukemia; 88.1% with OVCAR-8 ovarian; 98.5% in the assay with OVCAR-5 ovarian; 68.5% in the assay with OVCAR-4 ovarian; 102% with SK-OV-3 ovarian. Further, the growth is 87.3% in the assay with IGROV1 ovarian; 92% with OVCAR-3 ovarian; 69.8% in the assay on HS 578T breast; 77.1% with NCI/ADR-RES ovarian; 72.5% in the assay with T-47D breast; 111% in the assay on BT-549 breast. In addition, the growth in the assay with MDA-MB-435 melanoma was 95.5%; with SW-620 colon, 83.5%; with MCF7 breast, 60.6%; with HCT-116 colon it was 80.8%; with HCC-2998 colon, 91.6%; in the assay with KM12 colon, 94.7%.
Regarding `COc1ccc(-c2nc(SCC(=O)c3ccc(Br)cc3)[nH]c(=O)c2C#N)cc1`, the growth is 94.5% in the assay with SR leukemia; 104% with RPMI-8226 leukemia; 106% in the assay on OVCAR-8 ovarian; 102% with OVCAR-5 ovarian; 120% with OVCAR-4 ovarian; 113% in the assay on SK-OV-3 ovarian. In addition, the growth in the assay with IGROV1 ovarian is 112%; in the assay on OVCAR-3 ovarian it was 99.3%; with HS 578T breast, 96.4%; in the assay with NCI/ADR-RES ovarian it was 110%; in the assay on T-47D breast it was 93.9%; in the assay on BT-549 breast, 94.2%. The growth in the assay on MDA-MB-435 melanoma is 100%; in the assay on SW-620 colon it was 106%; in the assay on MCF7 breast, 100%; in the assay with HCT-116 colon, 97.4%; in the assay with HCC-2998 colon, 104%; in the assay on KM12 colon, 96.9%.
`COc1cc(CSc2nc3ccc(Cl)cc3c(=O)n2-c2ccccc2)cc(OC)c1OC`: the growth was 45.6% in the assay with SR leukemia; 105% in the assay on RPMI-8226 leukemia; 84.3% with OVCAR-8 ovarian; 84.7% in the assay with OVCAR-5 ovarian; 81.7% in the assay on OVCAR-4 ovarian; 94.4% in the assay with SK-OV-3 ovarian. The growth in the assay on IGROV1 ovarian was 72.5%; in the assay with OVCAR-3 ovarian it was 77.8%; with HS 578T breast, 90.3%; in the assay on NCI/ADR-RES ovarian it was 75.5%; in the assay with T-47D breast, 71%; with BT-549 breast it was 92.8%. The growth in the assay with MDA-MB-435 melanoma was 24.4%; in the assay on SW-620 colon it was 79.7%; in the assay with MCF7 breast, 76.9%; in the assay with HCT-116 colon, 61.8%; with HCC-2998 colon, 80%; in the assay on KM12 colon it was 49.8%.
For `CCNC(=S)NN`, the growth in the assay with SR leukemia was 61.6%; with RPMI-8226 leukemia it was 75.9%; in the assay on OVCAR-8 ovarian, 71.1%; in the assay on OVCAR-5 ovarian it was 69.3%; in the assay with OVCAR-4 ovarian, 82.2%; with SK-OV-3 ovarian, 104%. The growth is 12.8% with IGROV1 ovarian; 106% with OVCAR-3 ovarian; 100% in the assay with HS 578T breast; 83.8% in the assay with NCI/ADR-RES ovarian; 47.2% in the assay on T-47D breast; 117% in the assay on BT-549 breast. Besides, the growth with MDA-MB-435 melanoma was 93.7%; in the assay with SW-620 colon, 83.2%; in the assay on MCF7 breast, 5.44% (active); in the assay with HCT-116 colon, 10.4%; in the assay on HCC-2998 colon, 94.7%; in the assay with KM12 colon it was 109%.

Source of the values: PubChem BioAssay (NCI).
